# Bioassay records from PubChem BioAssay.
# HttQ103 aggreg: qHTS Multiplex Assay to Identify Dual Action Probes in a Cell Model of Huntington: Aggregate Formation (GFP). 220,000 tested, 1.1% active. Potency, µM (series often up to 46.1 µM), for inactives: at the highest dose activity change, negative = inhibition, most hits filed as inhibitors. PC12 HttQ103-GFP aggregates, Acumen cytometry, 40 h; active = well fitted curve in the direction sought with a large enough effect; inconclusive = small, poorly fitted or top-dose-only effect, or another doubt; inactive = no such curve, though single readings can be large; an effect the other way counts as inactive or inconclusive; note: % is set by controls: 0 for no effect and ±100 for the full control effect; nearly all actives have a fitted effect of over 60% in size
#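 PC12 cells with ecdysone-inducible HTT exon1 Q103-GFP, induced by 100 nM tebufenozide, given compounds in a concentration series. GFP aggregates (1–25 um, 6 SD above background) counted in lysates by laser-scanning cytometry, 488 nm excitation.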
# HTT ATP protect: qHTS Multiplex Assay to Identify Dual Action Probes in a Cell Model of Huntington: Cytoprotection (ATP) | PC12 HTT-Q103 induced, cytoprotection, ATP luminescence, 40 h | Potency, µM (highest dose often 56.4 µM), without a hit: cytoprotection (ATP increase), actives largely listed as activators | 230,000 tested, 0.14% active | AID 1471, 2008; active = well fitted curve in the direction sought with a large enough effect; inconclusive = small, poorly fitted or top-dose-only effect, or another doubt; inactive = no such curve, though single readings can be large; an effect the other way counts as inactive or inconclusive; note: % of control where 0% means no effect; nearly all actives have a fitted effect of over 45% in size
#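 Cells were plated at 1500 per well in phenol red-free DMEM with 5% equine and 5% calf serum. Tebufenozide (100 nM final) and compounds were added, then ATPlite reagent, and luminescence was read.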
# HPGD block: qHTS Assay for Inhibitors of HPGD (15-Hydroxyprostaglandin Dehydrogenase); 15-hydroxyprostaglandin dehydrogenase [NAD(+)] (Homo sapiens), P15428; purified HPGD, NADH fluorescence kinetic, PGE2 substrate; Potency, µM, without a hit: at the highest dose activity change, negative = inhibition, hits mostly inhibitors; 150,000 tested, 4.3% active; AID 894, 2007; note: % is set by controls: 0 for no effect and ±100 for the full control effect
# Target sequence (P15428 whole entry, looked up): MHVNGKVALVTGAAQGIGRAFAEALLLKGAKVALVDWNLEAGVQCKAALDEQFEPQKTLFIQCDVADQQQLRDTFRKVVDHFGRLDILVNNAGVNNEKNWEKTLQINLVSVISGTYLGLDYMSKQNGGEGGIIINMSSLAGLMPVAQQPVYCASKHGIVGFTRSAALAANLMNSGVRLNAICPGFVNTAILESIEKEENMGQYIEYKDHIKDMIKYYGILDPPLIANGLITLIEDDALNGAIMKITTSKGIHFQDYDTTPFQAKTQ
#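 20 nM HPGD preincubated 15 min at room temperature with compound in 50 mM Tris-HCl pH 8, 0.01% Tween 20. Started with 1 mM NAD+ and 30 uM prostaglandin E2; NADH fluorescence (360/450 nm) read 5 times over 30-s intervals, last minus first.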
# ALDH1A1 inh: qHTS Assay for Inhibitors of Aldehyde Dehydrogenase 1 (ALDH1A1); Aldehyde dehydrogenase 1A1 (Homo sapiens), P00352; Purified ALDH1A1, NADH fluorescence, propionaldehyde substrate; Potency, µM (titrated, usually from 75.3 µM), for the others: top-dose activity, negative = inhibition, actives largely listed as inhibitors; 220,000 tested, 7.3% active; AID 1030, 2008;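 note: plate controls were no enzyme wells and a reference inhibitor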
# Target sequence (P00352 whole entry, looked up): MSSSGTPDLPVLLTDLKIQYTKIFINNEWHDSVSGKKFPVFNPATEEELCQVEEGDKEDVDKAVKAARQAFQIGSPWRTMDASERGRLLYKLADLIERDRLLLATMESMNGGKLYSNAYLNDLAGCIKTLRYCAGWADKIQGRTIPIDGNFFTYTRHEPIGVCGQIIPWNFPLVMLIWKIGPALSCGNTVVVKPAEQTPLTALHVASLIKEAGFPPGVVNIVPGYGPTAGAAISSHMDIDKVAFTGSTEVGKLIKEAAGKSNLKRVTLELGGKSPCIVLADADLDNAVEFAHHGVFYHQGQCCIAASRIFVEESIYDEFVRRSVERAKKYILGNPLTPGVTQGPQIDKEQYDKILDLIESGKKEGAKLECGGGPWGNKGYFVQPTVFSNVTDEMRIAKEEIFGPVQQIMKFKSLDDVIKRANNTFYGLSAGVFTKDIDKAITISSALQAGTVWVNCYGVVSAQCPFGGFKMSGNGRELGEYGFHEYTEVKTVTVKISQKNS
# Lamin A splicing: qHTS Assay for Modulators of Lamin A Splicing. Potency, µM (titrated, usually from 46.1 µM), for inactives: at the highest dose ratio change, negative = inhibition, hits mostly inhibitors. 200,000 tested, 0.01% active. HeLa LMNA splicing GFP/RFP minigene ratio, 48 h; active = well fitted inhibition curve with a large enough effect in the signal ratio, with a control signal flat, not every such curve was filed as active; inconclusive = small, poorly fitted or top-dose-only effect, or effect the other way, or a change in a side signal; the % refers to the signal ratio; note: % is set by controls: 0 for no effect and ±100 for the full control effect
#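 Read-out is the ratio of GFP to DsRed2 object intensity, acquired by 488 nm laser-scanning cytometry on HeLa lamin A-EGFP minigene reporter cells. Compound incubation 48 hrs at 37 °C in Opti-MEM with 2% FBS; DMSO 0.5% final.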
# Starred values were filed as active, the others as inactive; i = inactive; ? = inconclusive; nt = no result shown; [ ] = another dose, or the depositor's remark. Sampled rows, rich in hits. Any-hit rate of the full collection: about 8.8%. Unless noted, calls come from the whole dose curve; as a rule, active = well fitted inhibition curve with a large enough effect (not every such curve was filed as active); inconclusive = small, poorly fitted or top-dose-only effect, or another doubt; inactive = no such curve, though single readings can be large or run the other way. Potency is the fitted concentration of half-maximal effect.
SMILES,HttQ103 aggreg,HTT ATP protect,HPGD block,ALDH1A1 inh,Lamin A splicing
O=C(COc1cccc(NC(=O)c2cccs2)c1)c1ccc(F)cc1,3%,-1%[10 µM],16µM*,0%,?
COc1ccc(NC(=O)COC(=O)CCCOc2ccc(Cl)cc2Cl)cc1Cl,3%,8%[10 µM],28µM*,-4%,0%
COc1ccc(Br)cc1/C=c1\sc2nc(-c3ccco3)nn2c1=O,5%,15%[10 µM],14µM*,28µM*,7%
Nc1cc(N2CCCCC2)c(Cl)cc1[N+](=O)[O-],13%,-18%[10 µM],-8%,12%,?
COc1cc(NC(=O)c2ccc(F)cc2)c(OC)cc1NC(=O)CN1CCOCC1,-14%[9.22 µM],-4%[10 µM],nt,0%,2%[46 µM]
COc1cccc(S(=O)(=O)Nc2ccc(C(=O)N3CCCCCC3)cc2)c1,-18%,-33%,nt,22µM*,nt
Cc1cnc2c(c1SCC(=O)NCc1ccccc1Cl)c(=O)n(C)c(=O)n2C,nt,nt,nt,nt,1%[46 µM]
CCc1cccc(NC(=O)c2c(C)oc3ncnc(N4CCCCC4)c23)c1,nt,nt,nt,nt,-10%[46 µM]
COc1ccc(CNC(=O)c2csnn2)cc1,8%,-18%,-19%,25µM*,-2%
Cc1cccc(-c2noc(-c3ccccc3C(=O)NCC3CCCO3)n2)c1 (configuration not stated),-57%,-66%[0.074 µM],-8%,16µM*,-2%
CCOC(=O)/C(C#N)=C/Nc1cc(F)ccc1C,-16%[9.22 µM],-1%[10 µM],nt,nt,nt
Cc1ccc(OCC(=O)NC2CCCC2)c(C)c1,3%,-20%,28µM*,14%,?
CCN1CCN(C(=O)C2CCN(C(=O)c3cc4sccc4n3CC)CC2)CC1,-5%,5%,-16%,-9%,-8%
COc1ccc2c(=O)c3c(=O)n(Cc4ccco4)c(-c4cc(OC)c(OC)c(OC)c4)nc3oc2c1,-5%,20%[10 µM],-24%,-8%,7%
COC(=O)c1ccc(-c2ccc(/C=N/N3C(=O)C4C5C=CC(CC5)C4C3=O)o2)cc1 (configuration not stated),nt,nt,nt,i,nt
O=C(c1csnn1)N1CCC2(CC1)CN(c1ccccn1)C2,nt,7%,?,?,nt
Cc1ccccc1Oc1ccc(NC(=O)C2CC=CCC2C(=O)O)cc1 (configuration not stated),-10%,nt,1%,2.2µM*,?
CC(C)NC(=O)c1cc2ccccc2o1,-26%,-5%[1.9 µM],-12%,11%,-9%
Cc1nc2nc(SCC(=O)NCCc3ccc(Cl)cc3)nn2c(C)c1Cc1c(F)cccc1Cl,nt,nt,nt,nt,1%[46 µM]
O=C(Oc1ccc(OC(=O)c2ccco2)c(S(=O)(=O)c2ccc(Br)cc2)c1)c1ccco1,11%,-14%,28µM*,?,?
CN(C)c1ccc(/C=N/n2c(-c3cccnc3)n[nH]c2=S)cc1,13%,-40%,nt,?,-22%[46 µM]
COC(=O)c1ccc(CSc2nnc(Nc3ccc(OC)cc3)s2)o1,0%,-6%,-9%,0%,1%
Cc1ccc(S(=O)(=O)Nc2cccc(-c3cn4ccsc4n3)c2)cc1,-10%,-24%,-3%,16µM*,?
O=C(CNCc1cccs1)Nc1ccc(N2CCCCCC2)cc1,1%,-37%,nt,22µM*,?
O=C1/C(=C/c2ccccn2)SC(=S)N1N1CCOCC1,14%[9.22 µM],-5%[10 µM],nt,4.5µM*,nt
SMILES,HttQ103 aggreg,HTT ATP protect,HPGD block,ALDH1A1 inh,Lamin A splicing
CC1=Nc2ccccc2N=C(NC(=O)CN2CCN(c3ccccc3)CC2)C1c1ccccc1 (configuration not stated),-6%[9.22 µM],14%[10 µM],nt,0.89µM*,nt
Cc1ccc(-n2c(-c3ccncc3)n[nH]c2=S)cc1,-22%,-15%,nt,0%,nt
Cc1cccc(C(=O)Nc2sc(C)c(-c3ccccc3)c2C#N)c1,22µM*,-54%,?,?,?
O=C(NNC1OC(CO)C(O)C(O)C1O)c1cccnc1 (configuration not stated),-19%[9.22 µM],-9%[10 µM],nt,3%,nt
C=C(C(=O)C(C)(C)O)C(O)c1ccc([N+](=O)[O-])cc1 (configuration not stated),nt,41%,25µM*,?,nt
COC(=O)CC1C(C)(C)C(=O)C2CC3=C(CC[C@]4(C)C3=CC(=O)OC4c3ccoc3)[C@@]1(C)C2=O (some centres not stated),nt,nt,-10%,5%,16%
CSc1nnc(-c2ccc(Cl)cc2Cl)o1,14%,-1%,-20%,8%,-8%
CC(NC(=O)C(=O)N/N=C/c1ccccc1)c1ccccc1 (configuration not stated),-4%,-14%,nt,4%,-9%[46 µM]
O=C1[C@@H]2[C@@H](C(=O)N1c1ccc(OCc3ccccc3)cc1)[C@@H]1c3ccccc3[C@@H]2[n+]2ccccc21,nt,-2%[10 µM],-4%,-10%[13.5 µM],nt
COc1ccc(CCNC(=O)CCCN2C(=O)c3ccccc3C2=O)cc1,25%,13%[10 µM],nt,14µM*,nt
C/C(=N\NS(=O)(=O)c1ccc(C)cc1)c1ccc(C)s1,-1%,-24%,-2%,18µM*,14%
Cc1sc2nc(CN3CCOCC3)nc(N3CCOCC3)c2c1C,?,14%,-10%,14µM*,6%
CC1=CCC2C(=O)N(c3cc(C)on3)C(=O)C2C1 (configuration not stated),12%,15%[10 µM],-11%,-3%,7%
Cc1c(Cl)cccc1NC(=O)CSc1nc(=O)n(Cc2ccccn2)c2c1CCC2,nt,nt,nt,nt,-5%[46 µM]
COc1ccccc1N(CC(=O)Nc1ccc2c(c1)OCO2)S(=O)(=O)c1ccccc1,-12%,-6%,-26%,-6%,?
Cc1ccc(Nc2c(-c3ccccn3)nc3cc(C)ccn23)cc1,7.9µM*,-116%,nt,-5%,nt
Cc1ccc(C(=O)Nc2ccc(S(=O)(=O)N(Cc3ccccc3)c3ccccc3)cc2)cc1,nt,nt,nt,nt,12%[46 µM]
O=C(N/N=C/c1c(O)ccc2ccccc12)c1[nH]ncc1Br,1.1µM*,-83%[10 µM],-18%,3%,?
CCN(CCCNC(=O)CN1N=C(c2ccccc2)CCC1=O)c1ccccc1,nt,nt,nt,nt,-12%[46 µM]
Cc1ccc(N(C)C(=O)CN2C(=O)CCc3cc(S(=O)(=O)N4CCOCC4)ccc32)cc1,nt,nt,nt,nt,0%[46 µM]
Cn1cnnc1Sc1nc2ccccc2nc1NS(=O)(=O)c1ccccc1,3%,-5%[10 µM],-18%,6%,-1%
COc1cccc(CNC(=O)CCC2CCCN(C(=O)c3ccc(OC)o3)C2)c1 (configuration not stated),7%[9.22 µM],10%[10 µM],nt,7.9µM*,nt
